# The full ranking holds about 24,000 sequences; the median of “enrichment r” is about 0.99, and the highest 2% start at about 3.7. These entries were drawn from the full list.
# T1: UNK ZnF1-3 (human, UniProt Q9C0B0 31-174)
# T1 sequence: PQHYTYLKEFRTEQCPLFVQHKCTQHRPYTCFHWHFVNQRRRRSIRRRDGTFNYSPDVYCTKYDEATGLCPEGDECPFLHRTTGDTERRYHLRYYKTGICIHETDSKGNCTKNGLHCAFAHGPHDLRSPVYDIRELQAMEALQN
# B1: chr1:44133529:44133530:+_ENSG00000066135_ENST00000372396|hu_hu|FALSE|FALSE (ssRNA)
# RNA: GGGAGUUCUACAGUCCGACGAUCAAACUCAGCUGCUUCUGGCGUGGGCAGAGUAUGGUCAAUAACUGUGUUGUCCUUCCCAGCUUUCCAAAGUUUGUACCUUUCUGGCUGGAACUUUCUCACAAACACAUCCAUGGAGAUCUUCAACAGAGGAUUGAGCAUCA
# B2: chr7:149068622:149068623:-_ENSMUSG00000025139_ENSMUST00000001950|mus_hu|mus_mus_mus_hu_False|28_108 (ssRNA)
# RNA: GGGAGUUCUACAGUCCGACGAUCGUGCAGGUACUGAGUGUGGCUUGUGGUCUGUCCUGGGUUAGAGUUGUUAAUAUCACGGAACAUACCAUCUAGAACGUUCCAGUCUGCCUGACUACCUUCAUUCCCAAUGGAGAAGAAAUCCAACAGAGGAUUGAGCAUCA
# B3: chr12:111867003:111867004:+_ENSMUSG00000018707_ENSMUST00000018851|mus_hu|FALSE|FALSE (ssRNA)
# RNA: GGGAGUUCUACAGUCCGACGAUCCACCAGCAUAUUUAUCUUCAUGUAACCUUUCAGAAGCCUCUGAACAAACUCAUAGGACGCAUACUGUCGCAACCGGGCAGGGAAGCUUUUCAGCUGGUUCAGGAGGGCAUCCAAAUUUUGCAACAGAGGAUUGAGCAUCA
# B4: chr18:32579733:32579734:+_ENSMUSG00000024381_ENSMUST00000025239|mus_mus|motif|central (ssRNA)
# RNA: GGGAGUUCUACAGUCCGACGAUCUUUAUGGAAGUUUUCCUCCAGACCCGCGAUGCUCUGGAACGUGUUGACAUAGAAACCGGCACGGCUGUUCCACAGGGAUGGCAGCUCCUCCUGCAGAUCCACGUUCAUCUCCUCGAACACCAACAGAGGAUUGAGCAUCA
# B5: chr8:27055589:27055590:-_ENSMUSG00000037260_ENSMUST00000037609|mus_hu|FALSE|FALSE (ssRNA)
# RNA: GGGAGUUCUACAGUCCGACGAUCUUCCCUUUAACAAAGGCUGCUUCAGUCCUCCCUGCAGGCCUACUAGAGUCUUCCAGCAGCACAUCUCAGUGGGAGCCAUCAGAUUUUCCAAAAAAUCUUCUUUCUAUAGAGGAUGUAGGCCAACAGAGGAUUGAGCAUCA
# B6: chr16:94690093:94690094:+_ENSMUSG00000040785_ENSMUST00000117648|mus_hu|mus_mus_mus_hu_True|28_38 (ssRNA)
# RNA: GGGAGUUCUACAGUCCGACGAUCGGGCUGGGAUGACGGACACACAGCCUCGAUUCCAGGGGGAAAAAGUCUUAGUCGAUACUAAUUAAAAAGUGUUUUUAUAAUUGAUUACCAAAAUUACAUCUAUAAAAGAUGAAAAGCAAACAACAGAGGAUUGAGCAUCA
# B7: chr12:16048344:16048345:+_ENSG00000023734_ENST00000419869|hu_hu|hu_hu_hu_mus_True|18_18 (ssRNA)
# RNA: GGGAGUUCUACAGUCCGACGAUCAGAUCGUCCAUAAGUAAUAACCAAAAUCUCUCCUUCAGGAAUAUACUCCAUGCUGCUAACAGACAUAUUAAAAUUCAGAGAUUUCACUUCUGUCAUAGUAGCAUGAUCCCAGAGCCGAACCAACAGAGGAUUGAGCAUCA
# B8: chr5:134191040:134191041:+_ENSG00000181904_ENST00000394976|hu_hu|motif|central (ssRNA)
# RNA: GGGAGUUCUACAGUCCGACGAUCAAAAGCAGCAGUGCCACAGCCAUAACCAAGAUCGGCAAGACGGGAUAGAGCUUUAAUGCGGCCUGGAGGUCUGCCUGGGCUGACUUUGUAUCCCGCAGCUUUAGUUGUCCCCAAAGGUCUCAACAGAGGAUUGAGCAUCA
# B9: chr9:74905015:74905016:+_ENSMUSG00000007656_ENSMUST00000169492|mus_hu|FALSE|FALSE (ssRNA)
# RNA: GGGAGUUCUACAGUCCGACGAUCUGUGUUUGAAAUAUGUGACCUUUCUUCUAACUUGUGGUCUUAAACUUCUGUUUUACAAAAUCCAAAAGGUAAAUACAGAAGAAAUCAAUACAAUAGAGAUUAUAUUAAAUAAGAGUAACACAACAGAGGAUUGAGCAUCA
# B10: chr22:32879901:32879902:+_ENSG00000100225_ENST00000397426|hu_mus|hu_hu_hu_mus_False|8_18 (ssRNA)
# RNA: GGGAGUUCUACAGUCCGACGAUCCUCUUCCAUACUCAUGGCAUCCUGAAUUGACUCAGCUUCAACAUUUUGACUAGGCCCUUCCAUACUGUCAUCAGUCCAGGCAUCAAAUGGGGUUGCCUGUCCUUGGAAUGAAUCAGUCCCCAACAGAGGAUUGAGCAUCA
# B11: chr6:50805741:50805742:+_ENSG00000008196_ENST00000393655|hu_hu|FALSE|FALSE (ssRNA)
# RNA: GGGAGUUCUACAGUCCGACGAUCCAGGGAGGUGAGUAACGUGACAUUUGCUGCUUUGCGCCUGCCCGCGGGUAAAUUCAAACCGAUUUUUUCUAGCCUUUCUCGCAAAGAUCUCCCCCCAUUUUUCGAUUUGGCUCUUCUGAGCAACAGAGGAUUGAGCAUCA
# B12: chr7:99593380:99593381:+_ENSMUSG00000052572_ENSMUST00000098308|mus_hu|FALSE|FALSE (ssRNA)
# RNA: GGGAGUUCUACAGUCCGACGAUCGGUGAGGAGGCUCUCAUCUCAUCUCUUGGGCAGAAAGCCCGUCAGAGGUUCAUCCCUACACCUGGCACUUUGAGCAAACCAAAGCCUUCCUUCAUACUGCAAUGUCUUUUCUGUCCCACCCAACAGAGGAUUGAGCAUCA
# B13: 73047273_73096420_338_5pUTR_ENSG00000163605_ENST00000295862|human|control|control (ssRNA)
# RNA: GGGAGUUCUACAGUCCGACGAUCGGCUCAGGAGCUGAAGUUCUGAAAUCAUCCAUCACUUUCUCCAGUUUGAAAAUAAAAUAGCCUUUAAAUUGGGACCACUGAAUCAUUGUUUCUCCAGUCUUGGCUACAUGACAAAGAAACCAACAGAGGAUUGAGCAUCA
# B14: chr3:179287964:179287965:+_ENSG00000136518_ENST00000429709|hu_hu|hu_hu_hu_mus_True|28_38 (ssRNA)
# RNA: GGGAGUUCUACAGUCCGACGAUCCUUGAGUGGUGAGAUGGCCUCCAUGUUCUCCCUGGGCACGCGGAGGGCAUUGGUGUCUAUGUAGUAGGUGGGCCCGCCUUGUUUGCCUUUAUCACCAUCAAUCUCCAUCAUUGUACUUCCCAACAGAGGAUUGAGCAUCA
# Biological target: T1, UNK ZnF1-3
# Assay: nsRBNS (natural sequence RNA bind-n-seq); RBNS binding buffer (assumed for nsRBNS): 25 mM Tris pH 7.5, 150 mM KCl, 3 mM MgCl2, 0.01% Triton X-100, 500 ug/ml BSA, 20 U/ml SUPERase-In, 4 C; UNK is unkempt and MSI1 is Musashi-1; names of the RNAs are library labels; protein concentration not given here; high values mean tight binding
row,Binder,binding signal [enrichment R]
1,B1,0.628
2,B2,0.859
3,B3,1.13
4,B4,0.625
5,B5,1.28
6,B6,1.26
7,B7,0.977
8,B8,1.39
9,B9,2.28
10,B10,1
11,B11,1.13
12,B12,1.29
13,B13,1.25
14,B14,0.581

# Reference: article PMC12136788
